# Sampled rows, rich in hits. Any-hit rate of the full collection: about 3.1%.
# TrxR1 substrate: rat thioredoxin reductase 1 substrate activity. O89049. purified TrxR1 substrate turnover, NADPH consumption readout. Potency, µM (doses to about 114 µM), inactives show at the highest dose activity change, negative = substrate turnover. hit rate 0.01% among 390,000. AID 588456; note: % is set by controls: 0 for no effect and ±100 for the full control effect; nearly all actives have a fitted effect of over 50% in size
#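 Rat TrxR1, dispensed at 90 nM, was prereduced with 400 uM NADPH (final) for 5 min at ~22 deg C, then incubated with compound 15 min before 400 uM selenite. A first-read NADPH fluorescence drop versus no-compound background flagged substrates.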
# Nrf2 block: inhibitors of Nrf2 signaling. hit rate 2.1% among 360,000. Potency, µM (series often up to 46 µM), for the others: at the top dose activity change, negative = inhibition, hits mostly inhibitors. AID 504444. A549 ARE-Fluc reporter, luciferase luminescence, 18-24 h; note: % is set by controls: 0 for no effect and ±100 for the full control effect; nearly all actives have a fitted effect of over 60% in size
#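 Nrf2 activity is the BugLite luminescence, read 15 min after reagent at room temperature, following CellTiter-Fluor cytotoxicity readout (30 min, 37C). Compound titrations were applied for 18-24 h to 5000 A549 ARE_Fluc cells/well in 5% FBS OPTI-MEM.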
# A549 tox: counter-screen for Nrf2 inhibitors: cytotoxicity in A549 cells. A549 ARE-Fluc cells, CellTiter-Fluor viability, 18-24 h. Potency, µM (highest dose often 46 µM), without a hit: top-dose activity change, negative = cytotoxicity, hits mostly inhibitors. AID 504648. hit rate 0.16% among 390,000; note: % is set by controls: 0 for no effect and ±100 for the full control effect
#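 A549 ARE-Fluc cells in 5% FBS OPTI-MEM, 5000 cells/well, rested 2 h then exposed to compounds in concentration-response for 18-24 h at 37 °C. Viability by CellTiter-Fluor fluorescence (Ex 405/Em 525) after 30 min; luciferase luminescence (BugLite, 15 min, RT) read afterwards.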
# rTrxR1 inhibitor: rat TrxR1 inhibition; Potency, µM (series often up to 114 µM), for inactives: at the top dose activity change, negative = inhibition, actives largely listed as inhibitors; recombinant rTrxR1, NADPH fluorescence consumption, selenite substrate; AID 588453; O89049; hit rate 1% among 390,000; note: % is set by controls: 0 for no effect and ±100 for the full control effect; nearly all actives have a fitted effect of over 65% in size
#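 Rat TrxR1 (90 nM in the dispensed reagent) was pre-reduced with 400 uM NADPH for 5 min at room temperature, then incubated with compound for 15 min. After 400 uM selenite was added, NADPH fluorescence (Ex 340/Em 450 nm) was followed for 8 min.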
# mIDH1 inhibitor: human IDH1 R132H inhibition; hit rate 0.093% among 390,000; IDH1-R132H enzyme, NADPH consumption, diaphorase/resazurin fluorescence; O75874; Potency, µM (top dose mostly 76.6 µM), for inactives: at the highest dose activity change, negative = inhibition, most hits filed as inhibitors; AID 602179; note: % is set by controls: 0 for no effect and ±100 for the full control effect; nearly all actives have a fitted effect of over 65% in size
# Target sequence (O75874 whole entry R132H, stated change not applied): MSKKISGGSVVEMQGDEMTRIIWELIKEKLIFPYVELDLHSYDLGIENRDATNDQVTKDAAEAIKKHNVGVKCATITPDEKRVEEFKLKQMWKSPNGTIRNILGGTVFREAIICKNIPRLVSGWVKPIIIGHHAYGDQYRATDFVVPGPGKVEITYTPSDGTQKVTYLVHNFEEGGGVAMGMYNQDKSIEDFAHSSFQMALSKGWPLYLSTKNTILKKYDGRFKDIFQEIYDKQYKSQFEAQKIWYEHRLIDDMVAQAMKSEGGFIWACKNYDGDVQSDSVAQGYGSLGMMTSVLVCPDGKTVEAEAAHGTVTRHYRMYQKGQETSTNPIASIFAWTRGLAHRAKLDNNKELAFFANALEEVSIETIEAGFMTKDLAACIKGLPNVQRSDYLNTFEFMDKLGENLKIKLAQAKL
#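 IDH1-R132H (0.5 ug/mL) preincubated 30 min with compound, then NADPH (0.016 mM) and alpha-KG (2 mM) added; 80 min at RT, pH 7.5. Remaining NADPH coupled via diaphorase/resazurin to fluorescence (540/590 nm); concentration-response curves normalized to no-enzyme control.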
# Mito fusion act: inhibitors of mitochondrial division or activators of mitochondrial fusion; hit rate 0.23% among 320,000; S. cerevisiae fusion-defective mutant growth rescue, CellTiterGlo 48 h; Potency, µM (series often up to 46.1 µM), inactives show at the top dose growth rescue (activation), hits mostly activators; note: % of control where 0% means no effect; nearly all actives have a fitted effect of over 45% in size
#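 Compounds are tested for their ability to restore growth of mitochondrial fusion-defective yeast strains at non-permissive 37C in YPEG medium over 48 hours. Viability is quantified by luciferase luminescence.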
# * hit, by the source's call; ? = inconclusive; . = not tested or not shown; [ ] = remark or other dose. Calls come from the whole dose curve; as a rule, active = well fitted curve in the direction sought with a large enough effect; inconclusive = small, poorly fitted or top-dose-only effect, or another doubt; inactive = no such curve, though single readings can be large; an effect the other way counts as inactive or inconclusive. Potency is the fitted concentration of half-maximal effect.
SMILES,TrxR1 substrate,Nrf2 block,A549 tox,rTrxR1 inhibitor,mIDH1 inhibitor,Mito fusion act
COC(=O)CN(C)C1CC(=O)N(c2ccc(Cl)cc2)C1=O (stereo not drawn),-1%,6%,.,35µM*,7%,2%
Cc1cccc(NC(=O)C2CCN(S(=O)(=O)c3ccc4c(c3)OCCO4)CC2)n1,-6%,?,-11%,6%,3%,-1%
O=S(=O)(NCc1ccc2c(c1)OCO2)c1cccc(F)c1,2%,5%,-2%,17%[57.1 µM],3%,2%
CCN(CC)S(=O)(=O)c1cccc(-c2nnc(SCCCC(=O)c3ccc(F)cc3)o2)c1,3%,23µM*,-16%,9%,-1%,5%
COc1ccc(OC)c(CCNC(=O)CN2C(=O)COc3ccc(S(=O)(=O)N4CCC(C)CC4)cc32)c1,1%,17%,-14%,2%,8%,.
Cc1ccc(NCCC(=O)c2cccs2)cc1Cl,-4%,27%,3%,?,3%,6%
Cc1ccc(CNc2ccc(-c3nc(-c4cccnc4)no3)cc2[N+](=O)[O-])cc1,-4%,29µM*,-23%,8%,14%,.
O=C(C1=C[C@@H](c2ccc(Br)cc2)C[C@@H](OCc2ccc(CO)cc2)O1)N1CCN(Cc2ccccc2)CC1,2%,21µM*,?,-4%,-6%,4%
O=C1CC(c2cccc(Br)c2)c2cc3c(cc2N1)CCC3 (stereo not drawn),7%,?,?,7%,2%,-12%
COc1cccc(-c2nn(C)c3sc(C(=O)Nc4ccc5c(c4)OCCO5)cc23)c1,17%,-24%,-25%,12%,7%,17%
COc1cccc(C(=O)Nc2ccc(N3CCN(C(=O)c4cccs4)CC3)cc2)c1,-3%[57.1 µM],21µM*,?,8%[57.1 µM],0%,4%
N#Cc1ccc(OCC(O)CN2CCN(CC(O)COc3ccc(C#N)cc3)CC2)cc1 (stereo not drawn),2%[57.1 µM],?,3%,12%[57.1 µM],-2%,-1%
Cc1nc([N+](=O)[O-])c(Sc2nc3ccccc3[nH]2)n1Cc1ccccc1,-2%,?,-26%,3.5µM*,6%,-6%
CCCCN1/C(=C/c2ccc3ccccc3[n+]2CC)Sc2ccccc21,-10%,?,?,-20%,-5%,-11%
Clc1ccc(C2Nc3cccc4cccc(c34)N2)cc1Cl,-1%,?,-11%,45µM*,9%,0%
CCN(C(=O)C(=O)c1c(C)[nH]c2ccccc12)c1ccccc1,3%,.,.,9%,.,.
CCC1Oc2ccc(C)cc2N(CC(=O)NCc2ccc(OC)cc2)C1=O (stereo not drawn),-4%,-14%,1%,1%,5%,.
CC(=O)c1ccc(NCCC(=O)c2ccccc2)cc1,-9%,?,1%,50µM*,1%,-6%
CCOC(=O)N1CCN(C(=O)c2oc3ccc(S(=O)(=O)N4CCCCC4)cc3c2C)CC1,1%,?,3%,3%,10%,4%
COc1cc2nc(N3CCCN(C)CC3)nc(NC3CCOCC3)c2cc1OC,77%,.,.,-20%,.,.
CCCCc1nn2c(=O)cc(COC(=O)c3ccc(NC(=O)CCc4ccccc4)cc3)nc2s1,-4%[57.1 µM],.,3%,10%[57.1 µM],0%,.
CCCn1c(=O)sc2cc(NC(=O)c3ccc(OC)c(Br)c3)ccc21,10%,16µM*,-13%,33%,1%,.
COc1ccc(C2Nc3ccccc3C(=O)N2Cc2ccccc2)cc1COc1ccc(NC(=O)c2ccccc2)cc1 (stereo not drawn),.,-9%,-2%,.,.,.
CC(=O)c1ccccc1NC(=O)c1ccc(OCc2c(C)noc2C)cc1,15%,13µM*,0%,44%,2%,.
COc1ccc(N2CCN(c3oc(-c4ccccc4C)nc3S(=O)(=O)c3ccccc3)CC2)cc1,3%,10%,-1%,5%,-2%,.
SMILES,TrxR1 substrate,Nrf2 block,A549 tox,rTrxR1 inhibitor,mIDH1 inhibitor,Mito fusion act
O=C(C[n+]1cccc2cccc(O)c21)c1ccc(F)cc1,1%,.,.,-9%,.,.
Cc1oc(-c2cccs2)nc1CS(=O)CC(=O)NCCc1ccccc1 (stereo not drawn),11%[57.1 µM],11%,6%,5.6µM*,-4%,-1%
COC(=O)c1ccc(CNC(=O)c2coc3ccccc3c2=O)cc1,1%,-2%,-7%,26%,-2%,0%
CCOc1ccc(C(c2c(O)nc(SC)[nH]c2=O)c2c(O)nc(SC)[nH]c2=O)cc1,-1%,-9%,6%,28µM*,3%,.
O=C(NC1CCCC1)c1ccc(Cl)s1,-2%,2%,0%,6%,-7%,-2%
C=CCC[C@@H](Cc1ccc(F)cc1)C(=O)OC[C@@H](Cc1c[nH]c2ccccc12)NC(=O)[C@H](CC=C)CC(=O)N(CCO)Cc1ccccc1,1%,23µM*,?,21%,-12%,.
Clc1ccc(N2CCN(Cc3cc4ccccn4n3)CC2)cc1,7%[57.1 µM],.,.,4%[57.1 µM],.,23µM*
Cn1c(COc2ccc(Cl)cc2)nnc1SCc1ncc(-c2ccccc2)o1,-9%,16µM*,-30%,-25%,0%,3%
O=C(Nc1cccc(O)c1)c1cc(-c2ccc3c(c2)OCO3)on1,8%,15µM*,1%,24%,0%,-17%
C[N+]1(CC(=O)c2ccc(Oc3ccccc3)cc2)CCOCC1,1%,.,.,6%,.,.
Cc1cccc(N2CCN(C(=O)Cn3ccc4ccccc4c3=O)CC2)c1C,-6%,18µM*,-5%,-16%,0%,8%
N#Cc1ccccc1COc1ccc(/C=C/C(=O)O)cc1,4%[57.1 µM],2.3µM*,0%,24%[57.1 µM],27%,3%
CCOC(=O)C1=C(CN2CCN(c3cccc(OC)c3)CC2)NC(=O)NC1c1ccc(OC)cc1 (stereo not drawn),-1%,-5%,-17%,9%,-16%,.
CCOc1ccc2nc(N3CCC(C(=O)N4CCN(c5ncccn5)CC4)CC3)sc2c1,4%[57.1 µM],-19%,-6%,12%[57.1 µM],1%,-38%
Cc1[nH]c2ccc(F)cc2c1CCNC(=O)c1cc2cc(Cl)ccc2oc1=O,-6%,10%,-4%,18%[11.4 µM],2%,.
CCc1ccccc1NC(=O)CSc1ncc(S(=O)(=O)c2ccccc2)c(N)n1,4%,-11%,7%,7%,14%,.
CC(=O)O/N=C/c1c(N2CCOCC2)n(C)c2ccccc12,-5%,6.5µM*,.,2%,9%,-6%
COc1ccc(/C=N\NC(=O)c2ccccc2F)cc1COc1ccc(F)cc1F,-1%,-17%,?,20%,2%,-3%
Cc1nn(C(C)C(=O)NCc2cccs2)c(=O)c2nn(-c3ccccc3)c(C)c12 (stereo not drawn),1%,-18%,-13%,27%,6%,3%

# Assay outcomes from PubChem BioAssay.
